Experimental data reported in PubChem BioAssay (Tox21).
Records with an inconclusive call do not appear. The source made the active and inactive calls. Calls come from the whole dose curve; as a rule, active = well fitted curve in the direction sought with a large enough effect in the repeat runs; inconclusive = weak or mixed curves; inactive = no such curve, though single readings can be large; an effect the other way counts as inactive or inconclusive.

Tests used:
[1] = qHTS RealTime-Glo MT Cell Viability Assay in HepG2 cells - 24 hour (AID 1224867); note: nearly all actives have a fitted effect of over 50% in size
How it was run: (§1)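 HepG2 cells (600/well) were dispensed with RealTime-Glo reagents, incubated 5 h at 37 °C, then treated with compounds in DMSO for up to 40 h. Nonlytic NanoLuc luminescence reflecting viable cells was read at each stated time point.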

[2] = qHTS RealTime-Glo MT Cell Viability Assay in HEK293 cells - 32 hour (AID 1224868); note: nearly all actives have a fitted effect of over 50% in size; note: potency is the fitted concentration of half-maximal effect
How it was run: (§2)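 HEK293 cells seeded with NanoLuc/prosubstrate reagent, rested 5 h at 37 C, then dosed and kept at 37 C up to 40 h. Nonlytic real-time luminescence from viable cells read at 0, 8, 16, 24, 32 and 40 h.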

[3] = A CellTox Green Cytotoxicity Assay to monitor cytotoxicity in HEK293 cells - 0 hour (AID 1224869); note: nearly all actives have a fitted effect of over 50% in size
How it was run: (§3)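 Seeding of HEK293 cells together with cytotoxicity dye preceded a 5 h incubation at 37 C/5% CO2. Test compounds in DMSO were then added and fluorescence monitored across 40 h.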

[4] = qHTS RealTime-Glo MT Cell Viability Assay in HepG2 cells - 40 hour (AID 1224870); note: nearly all actives have a fitted effect of over 50% in size
How it was run: (§4)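 HepG2 cells (600/well) mixed with RealTime-Glo MT reagent, settled 5 h at 37 C/5% CO2 before compound addition. Nonlytic NanoLuc luminescence from viable-cell prosubstrate reduction read repeatedly during 40 h treatment at 37 C.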

[5] = A CellTox Green Cytotoxicity Assay to monitor cytotoxicity in HEK293 cells - 40 hour (AID 1224871); note: nearly all actives have a fitted effect of over 45% in size
How it was run: as §3

[6] = qHTS RealTime-Glo MT Cell Viability Assay in HepG2 cells - 8 hour (AID 1224873); note: nearly all actives have a fitted effect of over 55% in size
How it was run: as §4

[7] = qHTS RealTime-Glo MT Cell Viability Assay in HEK293 cells - 40 hour (AID 1224874); details: RealTime-Glo luminescence; max response: active compounds read low; note: nearly all actives have a fitted effect of over 50% in size; note: potency is the fitted concentration of half-maximal effect
How it was run: (§5)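 Tox21 screen in HEK293 using RealTime-Glo MT chemistry, with cells and reagent co-dispensed. Luminescence proportional to viable cell number was captured at intervals during 40 h compound exposure at 37 C.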

[8] = A CellTox Green Cytotoxicity Assay to monitor cytotoxicity in HEK293 cells - 24 hour (AID 1224875); note: series mostly up to about 77 µM; nearly all actives have a fitted effect of over 45% in size
How it was run: as §3

[9] = qHTS RealTime-Glo MT Cell Viability Assay in HepG2 cells - 32 hour (AID 1224877); note: nearly all actives have a fitted effect of over 55% in size
How it was run: as §1

[10] = A CellTox Green Cytotoxicity Assay to monitor cytotoxicity in HepG2 cells - 24 hour (AID 1224878); note: nearly all actives have a fitted effect of over 45% in size
How it was run: (§6)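 Nonlytic assay: viable cells exclude the dye, so fluorescence scales with cell death. HepG2 at 600 cells/well, compounds added after 5 h, signal read across 40 h.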

[11] = qHTS RealTime-Glo MT Cell Viability Assay in HEK293 cells - 0 hour (AID 1224880); note: top concentration of the series differs between compounds; nearly all actives have a fitted effect of over 45% in size
How it was run: as §5

[12] = A CellTox Green Cytotoxicity Assay to monitor cytotoxicity in HEK293 cells - 32 hour (AID 1224881); note: nearly all actives have a fitted effect of over 40% in size
How it was run: as §3

[13] = A CellTox Green Cytotoxicity Assay to monitor cytotoxicity in HepG2 cells - 0 hour (AID 1224882); note: nearly all actives have a fitted effect of over 35% in size
How it was run: as §6

[14] = A CellTox Green Cytotoxicity Assay to monitor cytotoxicity in HEK293 cells - 8 hour (AID 1224884); note: nearly all actives have a fitted effect of over 35% in size
How it was run: as §3

[15] = qHTS RealTime-Glo MT Cell Viability Assay in HepG2 cells - 16 hour (AID 1224885); note: nearly all actives have a fitted effect of over 50% in size
How it was run: as §1

[16] = qHTS RealTime-Glo MT Cell Viability Assay in HEK293 cells - 24 hour (AID 1224886); note: nearly all actives have a fitted effect of over 50% in size; note: potency is the fitted concentration of half-maximal effect
How it was run: as §2

[17] = A CellTox Green Cytotoxicity Assay to monitor cytotoxicity in HepG2 cells - 16 hour (AID 1224876); note: nearly all actives have a fitted effect of over 45% in size
How it was run: as §6

[18] = A CellTox Green Cytotoxicity Assay to monitor cytotoxicity in HepG2 cells - 40 hour (AID 1224879); note: nearly all actives have a fitted effect of over 40% in size; note: potency is the fitted concentration of half-maximal effect
How it was run: as §6

[19] = A CellTox Green Cytotoxicity Assay to monitor cytotoxicity in HepG2 cells - 32 hour (AID 1224883); note: nearly all actives have a fitted effect of over 50% in size
How it was run: as §6

[20] = qHTS RealTime-Glo MT Cell Viability Assay in HEK293 cells - 16 hour (AID 1224872)
How it was run: as §2
% is set by controls: 0 for no effect and ±100 for the full control effect.

C=C(C)C(=O)OC1CC(C)CC(C)(C)C1 (stereo unspecified)
inactive: outcome [1] | Potency [2] | Potency [3] | outcome [4] | Potency [5] | outcome [6] | max response [7] 3.29% | Potency [8] | outcome [9] | Potency [10] | outcome [11] | Potency [12] | Potency [13] | Potency [14] | outcome [15] | Potency [16]

C[C@H](CCC(=O)NCC(=O)O)[C@H]1CC[C@H]2[C@@H]3[C@H](O)C[C@@H]4C[C@H](O)CC[C@]4(C)[C@H]3C[C@H](O)[C@]12C
active: Potency [2] 9.49 µM | Potency [7] 9.49 µM | Potency [16] 13.4 µM
inactive: outcome [1] | Potency [3] | outcome [4] | Potency [5] | outcome [6] | Potency [8] | Potency [17] | Potency [10] | Potency [18] | outcome [11] | Potency [12] | Potency [13] | Potency [19] | Potency [14] | outcome [15]

CCC(O)C(C)(C)C (stereo unspecified)
inactive: outcome [1] | Potency [2] | Potency [3] | outcome [4] | Potency [20] | outcome [6] | max response [7] 2.07% | Potency [17] | outcome [9] | Potency [10] | Potency [18] | outcome [11] | Potency [13] | Potency [19] | Potency [14] | outcome [15] | Potency [16]

C1CCN2C[C@@H]3C[C@@H](CN4CCCC[C@@H]34)[C@H]2C1
inactive: outcome [1] | Potency [2] | Potency [3] | outcome [4] | Potency [5] | outcome [6] | max response [7] 1.31% | Potency [8] | Potency [17] | outcome [9] | Potency [10] | Potency [18] | outcome [11] | Potency [12] | Potency [13] | Potency [19] | outcome [15] | Potency [16]

Cc1nc(C)nc(N2C[C@@H](C)N(c3ccnc([C@@H](C)O)n3)[C@@H](C)C2)n1
inactive: outcome [1] | Potency [2] | Potency [3] | outcome [4] | Potency [5] | outcome [6] | max response [7] 9.39% | Potency [8] | Potency [17] | outcome [9] | Potency [10] | Potency [18] | Potency [12] | Potency [13] | Potency [19] | Potency [14] | outcome [15] | Potency [16]

Nc1ccc(S(=O)(=O)NC(=O)c2ccccc2)cc1
inactive: outcome [1] | Potency [2] | Potency [3] | Potency [5] | Potency [20] | outcome [6] | max response [7] 2.96% | Potency [8] | Potency [17] | outcome [9] | Potency [10] | Potency [18] | outcome [11] | Potency [12] | Potency [13] | Potency [19] | Potency [14] | outcome [15] | Potency [16]

O=C1NC2NC(=O)NC2N1 (stereo unspecified)
inactive: outcome [1] | Potency [2] | Potency [3] | outcome [4] | Potency [5] | outcome [6] | max response [7] 1.34% | Potency [8] | Potency [17] | Potency [10] | Potency [18] | Potency [12] | Potency [13] | Potency [19] | Potency [14] | outcome [15] | Potency [16]

O=C(Oc1ccccc1C(=O)O)c1ccccc1O
inactive: outcome [1] | Potency [2] | Potency [3] | Potency [5] | Potency [20] | outcome [6] | max response [7] 4.65% | Potency [8] | Potency [17] | outcome [9] | Potency [10] | Potency [18] | outcome [11] | Potency [12] | Potency [13] | Potency [19] | Potency [14] | outcome [15] | Potency [16]

CC(C)(C)c1ccc(C=O)cc1
inactive: outcome [1] | Potency [2] | Potency [3] | outcome [4] | Potency [20] | outcome [6] | max response [7] 0.97% | Potency [8] | Potency [17] | outcome [9] | Potency [10] | Potency [18] | outcome [11] | Potency [13] | Potency [19] | Potency [14] | outcome [15] | Potency [16]

Cc1ccccc1C
inactive: outcome [1] | Potency [2] | Potency [3] | Potency [5] | Potency [20] | outcome [6] | max response [7] 13.2% | Potency [8] | Potency [17] | outcome [9] | Potency [10] | Potency [18] | outcome [11] | Potency [12] | Potency [13] | Potency [19] | Potency [14] | outcome [15] | Potency [16]

NC(=O)NNC(N)=O
inactive: outcome [1] | Potency [2] | Potency [3] | outcome [4] | Potency [5] | outcome [6] | max response [7] 19.6% | Potency [8] | Potency [17] | outcome [9] | Potency [10] | Potency [18] | outcome [11] | Potency [12] | Potency [13] | Potency [19] | Potency [14] | outcome [15] | Potency [16]

CCNC(=O)NCCCOc1cccc(CN2CCCCC2)c1
active: Potency [18] 26.8 µM
inactive: outcome [1] | Potency [2] | Potency [3] | outcome [4] | Potency [5] | outcome [6] | max response [7] -3.36% | Potency [8] | outcome [9] | outcome [11] | Potency [13] | Potency [14] | outcome [15] | Potency [16]

OCCCCCCCl
inactive: outcome [1] | Potency [2] | Potency [3] | outcome [4] | Potency [5] | outcome [6] | max response [7] -5.21% | Potency [8] | Potency [17] | outcome [9] | Potency [10] | Potency [18] | outcome [11] | Potency [12] | Potency [13] | Potency [19] | Potency [14] | outcome [15] | Potency [16]

COC(=O)CCC(=O)O
inactive: outcome [1] | Potency [2] | Potency [3] | Potency [5] | Potency [20] | outcome [6] | max response [7] 8.17% | Potency [8] | Potency [17] | outcome [9] | Potency [10] | Potency [18] | outcome [11] | Potency [12] | Potency [13] | Potency [19] | Potency [14] | outcome [15] | Potency [16]
